{"source": "PubChem BioAssay AID485273", "about": "(Sanford-Burnham Center for Chemical Genomics, 2010)", "note": "Screen size: about 330,000 compounds; about 1,500 (0.45%) were called active. What follows is part of a selection rich in actives, with near analogues and random picks from the rest. Values without a mark were called inactive. No stated cut-off is given here; in the data, active means inhibition above about 45% (passing the limit was not always enough); inconclusive means no clear call, values can overlap the other calls."}
{"target": "Ubiquitin-conjugating enzyme E2 N (Homo sapiens) (UniProt P61088)", "sequence (P61088 whole entry, looked up)": "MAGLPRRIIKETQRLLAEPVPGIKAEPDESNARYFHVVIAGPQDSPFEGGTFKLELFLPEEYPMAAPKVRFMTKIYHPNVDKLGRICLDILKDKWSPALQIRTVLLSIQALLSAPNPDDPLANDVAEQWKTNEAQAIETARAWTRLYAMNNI", "assay": "blockers of UBC13 ubiquitin chain synthesis – biochemical, TR-FRET, uHTS, primary screen (AID 485273)", "settings": "UBC13 polyubiquitin chain formation, at 20 µM, stronger effect = higher value"}
{"smiles": "O/N=C(\\C[n+]1ccccc1)c1ccc(Br)cc1", "inhibition": "-4.7%"}
{"smiles": "O=c1c2c(ncn1Cc1ccccc1)nc1n2CCC1", "inhibition": "1.8%"}
{"smiles": "COc1ccc(C(=O)C2CCCN(S(=O)(=O)c3cccc(C)c3)C2)c(C)c1", "note": "(stereo not drawn)", "inhibition": "-4.5%"}
{"smiles": "CC(OC(=O)CNC(=O)c1ccco1)C(=O)Nc1ccc(Cl)cn1", "note": "(stereo not drawn)", "inhibition": "-3.2%"}
{"smiles": "CC(C)OCCCNC(=O)CN1C(=O)/C(=C/c2ccccc2F)Oc2ccccc21", "inhibition": "1%"}
{"smiles": "N#CCc1ccc(NC(=O)c2ccccc2C(=O)Nc2ccc(CC#N)cc2)cc1", "inhibition": "2.2%"}
{"smiles": "S=C(c1ccc(-c2ccccc2)o1)N1CCCCC1", "inhibition": "-13.9%"}
{"smiles": "COc1ccc(N2CCN(CCNC(=O)Nc3cc(Cl)ccc3Cl)CC2)cc1", "inhibition": "5.5%"}
{"smiles": "CC1(C)O[C@@H]2[C@H](O1)[C@@H](COS(=O)(=O)O)O[C@H]2n1cnc2c(=O)[nH]cnc21", "inhibition": "-0.9%"}
{"smiles": "CCOc1cc(S(=O)(=O)NC2CC(C)(C)NC(C)(C)C2)ccc1F", "inhibition": "7.3%"}
{"smiles": "O=C(CN1CCN(c2ccc(F)cc2)CC1)Nc1cccc(C(F)(F)F)c1", "inhibition": "-4.5%"}
{"smiles": "CC(C)NC(=O)C(=O)NCCCOC(C)C", "inhibition": "-2.8%"}
{"smiles": "COc1ccc(C(CNC(=O)c2cccc(NS(=O)(=O)c3ccc(C)c(F)c3)c2)N2CCCC2)cc1", "note": "(stereo not drawn)", "inhibition": "55.5% (active)"}
{"smiles": "COc1ccc(C=C(C#N)C#N)c(CSc2ccccn2)c1", "inhibition": "3.1%"}
{"smiles": "CC(=O)c1ccc(OCCN2CCOCC2)cc1", "inhibition": "-16.1%"}
{"smiles": "CC(=O)NC(Cc1ccc(F)c(F)c1)C(=O)NC1CCN(c2nnnn2-c2ccccc2)CC1", "note": "(stereo not drawn)", "inhibition": "-5.3%"}
{"smiles": "O=C(c1ccc(F)cc1)N1CCC(C(=O)N2CCN(S(=O)(=O)c3ccccc3Br)CC2)CC1", "inhibition": "13.6%"}
{"smiles": "O=C(CCC(=O)c1ccccc1)NCc1cccc(C(F)(F)F)c1", "inhibition": "-0.5%"}
{"smiles": "OCCN(Cc1ccccc1)Cc1ccc(Cl)cc1", "inhibition": "5.2%"}
{"smiles": "O=C(CCc1c[nH]c2ccccc12)NCCOc1ccccc1", "inhibition": "-4.4%"}
{"smiles": "C=C1c2c(Cl)ccc(O)c2C(O)=C2C(=O)[C@]3(O)C(O)=C(C(N)=O)C(=O)[C@@H](N(C)C)[C@@H]3[C@@H](O)C12", "note": "(stereo partly drawn)", "inhibition": "57.1% (active)"}
{"smiles": "CCOC(=O)c1ccc(NC(=O)CCn2c(=O)oc3ccccc32)cc1", "inhibition": "4.5%"}
{"smiles": "CCCCCN(C(=O)CCC(=O)OCC(=O)NCc1ccc(OC)cc1)c1c(N)n(CCCC)c(=O)[nH]c1=O", "inhibition": "2.5%"}
{"smiles": "CNc1nccc(-c2ccc(Cl)cc2)c1C#N", "inhibition": "9.5%"}
{"smiles": "Cc1c(C(=O)Nc2ccccc2)sc2nc3n(c(=O)c12)CCCCC3", "inhibition": "-3%"}
{"smiles": "Cc1ccc(NC(=O)c2cc([N+](=O)[O-])ccc2Cl)c(O)c1", "inhibition": "2.4%"}
{"smiles": "CN(C)CC(O)COc1ccc(C(C)(C)c2ccc(OCC(O)CN(C)C)cc2)cc1", "note": "(stereo not drawn)", "inhibition": "59.2% (active)"}
{"smiles": "CCCCCCCCCCOC(=O)Cn1c(COc2cccc(OC)c2)[n+](C)c2ccccc21", "inhibition": "58.1% (active)"}
{"smiles": "CC[C@@H](C)[C@H](NC(=O)CCc1c(C)c2cc3c4c(oc3c(C)c2oc1=O)CCCC4)C(=O)O", "inhibition": "2.9%"}
{"smiles": "COC(=O)C(C)Oc1ccc2c(-c3cccc([N+](=O)[O-])c3)cc(=O)oc2c1", "note": "(stereo not drawn)", "inhibition": "-16.8%"}
{"smiles": "O=C(NCC(c1cccs1)N1CCOCC1)c1cc(-c2ccccn2)nc2ccccc12", "note": "(stereo not drawn)", "inhibition": "1.9%"}
{"smiles": "c1ccc(-c2ccccc2OCCN2CCCCC2)cc1", "inhibition": "5.8%"}
{"smiles": "O=C(CSc1n[nH]c(-c2cccnc2)n1)Nc1ccnc2ccccc12", "inhibition": "21.1%"}
{"smiles": "NCC(=O)c1cccc2ccc[n+]([O-])c12", "inhibition": "-7.7%"}
{"smiles": "CCCCNC(=O)c1ccc(-n2c(=S)[nH]c3ccccc3c2=O)cc1", "inhibition": "43.8%"}
{"smiles": "O=C(COC(=O)c1ccccn1)NNC(=O)c1ccc(Br)cc1", "inhibition": "3.1%"}
{"smiles": "COc1cc(C(C(=O)NC2CCCC2)N(Cc2ccccc2)C(=O)c2snc(C(N)=O)c2N)ccc1O", "note": "(stereo not drawn)", "inhibition": "13.8%"}
{"smiles": "CC(NCc1nc2ccccc2n1C)C12CC3CC(CC(C3)C1)C2", "note": "(stereo not drawn)", "inhibition": "22.8%"}
{"smiles": "CCC(C(=O)NC1CCCCC1)N(C(=O)c1snc(C(N)=O)c1N)c1ccc(OC)cc1OC", "note": "(stereo not drawn)", "inhibition": "14.4%"}
{"smiles": "COCCn1c(SCC(=O)Nc2ccccc2F)nc2c(c1=O)SCC2", "inhibition": "-6.9%"}
{"smiles": "CC(=O)NCCNC(=O)c1cc(-c2cccc3ccccc23)nc2ccccc12", "inhibition": "8.4%"}
{"smiles": "Cc1ccc(NC(=O)c2cnc(SCC(=O)NCC3CCCO3)n(C)c2=O)cc1", "note": "(stereo not drawn)", "inhibition": "93.1% (active)"}
{"smiles": "O=C(COc1ccc(Br)cc1F)NCC1(N2CCCCC2)CCCCC1", "inhibition": "-5.1%"}
{"smiles": "Cc1cccc(N(C(=O)c2sc(C)nc2C)C(C(=O)NCC2CCCO2)c2ccccc2)c1", "note": "(stereo not drawn)", "inhibition": "2.5%"}
{"smiles": "COc1cc(CNCc2ccc(OC)c3ccccc23)cc(OC)c1OC", "inhibition": "5.5%"}
{"smiles": "Cc1ccc(NC(=O)c2sc3nc(N)c(C#N)cc3c2N)cc1", "inhibition": "1%"}
{"smiles": "CCn1c(SCC(=O)NCC2CCCO2)nc2ccccc21", "note": "(stereo not drawn)", "inhibition": "5.4%"}
{"smiles": "CC1CC(C)(C)n2c(O)c(N=NC(N)=S)c3cccc1c32", "note": "(stereo not drawn)", "inhibition": "92.1% (active)"}
{"smiles": "COc1cccc(N(C(=O)c2snc(C(N)=O)c2N)C(C(=O)NCC2CCCO2)c2c[nH]c3ccccc23)c1", "note": "(stereo not drawn)", "inhibition": "59.9% (active)"}
{"smiles": "CCc1ccc2nc(N(CCCN(C)C)C(=O)c3ccc4c(c3)OCCO4)sc2c1", "inhibition": "21.3%"}
{"smiles": "CCC1CCC/C1=N\\NC(=O)c1ccc(Cl)cc1", "note": "(stereo not drawn)", "inhibition": "6.6%"}
{"smiles": "Cc1ncc(CO)c(/C=N/NC(=O)c2cccc(S(=O)(=O)N3CCCC3)c2)c1O", "inhibition": "52.7% (active)"}
{"smiles": "O=c1cc(CO)oc(C(Nc2cccc(C(F)(F)F)c2)c2ccccn2)c1O", "note": "(stereo not drawn)", "inhibition": "97.1% (active)"}
{"smiles": "CCN1CCCC1CNC(=O)c1cc2c(=O)n(C)c3ccccc3c2n1C", "note": "(stereo not drawn)", "inhibition": "30.3%"}
{"smiles": "Cc1ccc(C)c(NC(=O)C(c2ccccc2)N2CCN(CC(=O)NC3CC3)CC2)c1", "note": "(stereo not drawn)", "inhibition": "2.6%"}
{"smiles": "COc1cc2c(cc1OC)CN(C(C)C(=O)Nc1cccc(S(=O)(=O)N3CCOCC3)c1)CC2", "note": "(stereo not drawn)", "inhibition": "-1.1%"}
{"smiles": "O=S(=O)(c1ccccc1)N1CN(Cc2ccc(F)cc2)c2nc3ccccc3nc21", "inhibition": "-1.4%"}
{"smiles": "CCOc1ccc(/C=N/NC(N)=S)cc1", "inhibition": "-0.6%"}
{"smiles": "O=C(CNC(=O)Cc1ccccc1)NCC(=O)OCC(=O)c1ccccc1Cl", "inhibition": "12%"}
{"smiles": "CC1CN(C(=O)CCC(=O)NC2CCN(Cc3ccccc3)CC2)c2ccccc2O1", "note": "(stereo not drawn)", "inhibition": "4.7%"}
{"smiles": "C#CCOCCOCCOCCNc1nc(N2CCN(C(=O)C([C@@H](C)CC)n3cc(C(N)COC(=O)C(F)(F)F)nn3)CC2)nc(N2CCN(C(=O)[C@H](Cc3ccc(O)cc3)n3cc(C(N)[C@H](C)CC)nn3)CC2)n1", "note": "(stereo partly drawn)", "inhibition": "37.1%"}
{"smiles": "C#CCOCCOCCOCCNc1nc(N2CCN(C(=O)[C@H](CCCCN)n3cc(CCC(=O)O)nn3)CC2)nc(N2CCN(C(=O)[C@H](CCCCN)n3cc(CC(C)O)nn3)CC2)n1", "note": "(stereo partly drawn)", "inhibition": "2%"}
{"smiles": "COc1ccc(C)cc1NC(=S)Nc1ccccc1SC", "inhibition": "-7.3%"}
{"smiles": "Cc1ccc(-c2noc(CCC(=O)Nc3ccccc3N3CCN(C)CC3)n2)cc1", "inhibition": "71.9% (active)"}
{"smiles": "O=C(N/N=C/c1ccccc1O)/C(=C/c1ccccc1)CCO", "inhibition": "4.1%"}
{"smiles": "Cc1c(C(=O)N2CCN(c3ccc(F)cc3)CC2)oc2c1C(=O)CCC2", "inhibition": "3.2%"}
{"smiles": "CCN(CC)CCC(c1cc(OC)c(OC)c(OC)c1)c1c(OC)cc(OC)c2c(-c3ccccc3)cc(=O)oc12", "note": "(stereo not drawn)", "inhibition": "50.2% (active)"}
{"smiles": "CCOC(=O)C1(CCOc2ccccc2)CCN(Cc2cc(OC)c(O)cc2Cl)CC1", "inhibition": "12%"}
{"smiles": "CC(=O)c1ccc(NC(=O)c2sc3nc4n(c(=O)c3c2C)CCCCC4)cc1", "inhibition": "-6.8%"}
{"smiles": "Cc1ccc2c(c1)C(c1ccccc1)N(C(=O)c1ccc(S(=O)(=O)N3CCOCC3)cc1)CC(=O)N2", "note": "(stereo not drawn)", "inhibition": "0.9%"}
{"smiles": "COc1ccc(C(CNC(=O)c2ccc(S(=O)(=O)Nc3ccccc3F)cc2)N(C)C)cc1", "note": "(stereo not drawn)", "inhibition": "94.8% (active)"}
{"smiles": "O=C(CSc1nnc(C2CC2)n1Cc1ccccc1)Nc1cccnc1Cl", "inhibition": "-7.4%"}
{"smiles": "COc1ccc(OC)c(-c2csc(NC(=O)C3=NNC(=O)CC3)n2)c1", "inhibition": "-3.9%"}
{"smiles": "FC(F)(F)c1ccnc(Oc2ccc(C3=NCCS3)cc2)c1", "inhibition": "7.6%"}
{"smiles": "Cc1ccc2c(C)c(C(=O)N3CCC(N4CCC(C(=O)NC5CC5)CC4)CC3)oc2c1", "inhibition": "-16.4%"}
{"smiles": "O=C(NNC(=O)c1ccc(Cl)nc1)c1ccc(Br)cc1", "inhibition": "6.7%"}
{"smiles": "O=C(NNC(=S)Nc1ccccc1)c1cccc(S(=O)(=O)N2CCOCC2)c1", "inhibition": "-21.6%"}
{"smiles": "C#CCOCCOCCOCCNc1nc(N2CCN(C(=O)CCCCCCCCCCNC(=O)Cn3cc(CCCCCN)nn3)CC2)nc(N2CCN(C(=O)CCCCCCCCCCNC(=O)[C@H](CO)n3cc(CCCSC)nn3)CC2)n1", "inhibition": "128% (active)"}
{"smiles": "Nc1nc(SCC(=O)NN(c2ccccc2)c2ccccc2)n[nH]1", "inhibition": "-4.6%"}
{"smiles": "c1ccc(C[C@H]2CNCCN2CCC23CC4CC(CC(C4)C2)C3)cc1", "inhibition": "55.8% (active)"}
{"smiles": "O=C(CCCCCn1c(=O)[nH]c2ccccc2c1=O)NCCc1c[nH]c2ccccc12", "inhibition": "58.3% (active)"}
{"smiles": "O=C1C(=O)N(c2ccccc2)c2ccccc21", "inhibition": "-10.7%"}
{"smiles": "C=CCn1c(SCc2ccc(Cl)c(Cl)c2)nnc1C(CO)NC(=O)c1ccc(OC)cc1", "note": "(stereo not drawn)", "inhibition": "15.9%"}
{"smiles": "O=c1c2c(nc3n1CCCCC3)sc1c(O)cccc12", "inhibition": "80% (active)"}
{"smiles": "CCN(CC(=O)Nc1ccc(OC)cc1)C(=O)c1ccc(Cl)c(S(=O)(=O)N2CCCC2)c1", "inhibition": "8.9%"}
{"smiles": "Cc1c(C(=O)N2CCCC2)c(S(=O)(=O)NCC(C)c2ccccc2)c(C)n1C", "note": "(stereo not drawn)", "inhibition": "-2.8%"}
{"smiles": "CC(=O)Nc1ccc(NC(=O)c2sc3nc4c(c(-c5ccc(C)cc5)c3c2N)CCC4)cc1", "inhibition": "54% (active)"}
{"smiles": "O=C(CSc1ccc2nnc(-c3ccccc3)n2n1)N1CCCc2ccccc21", "inhibition": "8.9%"}
{"smiles": "COc1ccc(N2CCN(C(=O)CNC(=O)c3ccc(C(C)(C)C)cc3)CC2)cc1", "inhibition": "12.3%"}
{"smiles": "Cn1cc(Cl)c(C(=O)NNC(=S)Nc2cccc(Cl)c2)n1", "inhibition": "-10.5%"}
{"smiles": "CC(c1ccco1)N(C(=O)COc1ccccc1[N+](=O)[O-])c1ccccn1", "note": "(stereo not drawn)", "inhibition": "-13.5%"}
{"smiles": "O=C(/C=C/c1cccc([N+](=O)[O-])c1)OCC(=O)N1CCOCC1", "inhibition": "-13.5%"}
{"smiles": "COc1cccc(/C=C2\\Sc3ccc(C(=O)NCC4CCCO4)cc3N(C)C2=O)c1", "note": "(stereo not drawn)", "inhibition": "-7.4%"}
